In the library only some 4.1% were active in any assay of this set; here they are far more common.
hgDAF12 agonist – activates the H. glycines DAF-12 receptor ligand-binding domain; HEK293 GAL4-hgDAF12 UAS-luciferase reporter, agonist luminescence; normalized to butyrate control; activation, % at 6.8 µM; hit rate 1.8% among 370,000;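 active = activation above a cutoff set at the mean of all screened compounds plus 3 SD, cut at about 10% in these data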;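 also: 0% = DMSO wells and 100% = sodium butyrate wells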
DAX1 inh-1 – NR0B1 (DAX1) inhibition. P51843. HEK293 Gal4-DAX1 luciferase reporter, luminescence. inhibition, % at 6.75 µM. hit rate 0.99% among 340,000. AID 504766;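 active = inhibition above the mean over all tested compounds plus 3 SD, cut at about 4.2% in these data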;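 also: 0% = DAX1-transfected cells with DMSO and 100% = empty-vector control cells with DMSO; inhibition shows as a rise in luminescence from relieved DAX1 repression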
Target sequence (P51843 207-470 limits assumed): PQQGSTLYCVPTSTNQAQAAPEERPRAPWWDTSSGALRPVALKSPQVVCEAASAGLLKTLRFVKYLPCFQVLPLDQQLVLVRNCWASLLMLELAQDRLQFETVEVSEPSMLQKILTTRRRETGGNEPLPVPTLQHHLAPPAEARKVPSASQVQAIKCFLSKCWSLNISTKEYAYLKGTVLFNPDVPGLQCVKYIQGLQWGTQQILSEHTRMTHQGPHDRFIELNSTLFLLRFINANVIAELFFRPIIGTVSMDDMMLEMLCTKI
ssDAF12 agonist – S. stercoralis DAF-12 activation, primary screen | HEK293 ssDAF-12/GRIP1 lit1-tk-luc reporter, luminescence; % of 3 µM dafachronic acid response | activation, % at 6.8 µM | hit rate 1% among 370,000;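 active = activation above the mean over all tested compounds plus 3 SD, cut at about 0.9% in these data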;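 also: 0% = DMSO-only wells and 100% = 3 µM delta7-dafachronic acid wells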
hcDAF12 agonist – H. contortus DAF-12 activation, primary screen; HEK293 hcDAF-12 lit1-tk-luc reporter, luminescence; 0% DMSO, 100% Δ7-dafachronic acid; activation, % at 6.8 µM; hit rate 1.4% among 370,000;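 active = activation above the mean of all tested compounds plus 3 SD, cut at about 5.5% in these data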;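 also: 100% = response to 3 µM Δ7-dafachronic acid high control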
DAX1 inh-2 – DAX1 (NR0B1) inhibition, primary screen. HEK293T StAR-luciferase reporter, SF-1/DAX-1 repression relief. hit rate 1.1% among 370,000. inhibition, % at 6.8 µM;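 active = inhibition above the mean over all tested compounds plus 3 SD, cut at about 3.6% in these data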;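 also: 0% = DAX-1 cells with DMSO and 100% = cells lacking DAX-1 with DMSO; higher inhibition means more luminescence from relief of DAX-1 repression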
LXRb hcDAF ctr – LXR-beta agonism as hcDAF-12 counter-screen | HEK293 Gal4-LXR tk-luc reporter, luminescence, 24 h; normalized: DMSO 0%, positive control 100% | AID 743027 | 3,400 tested, under 10 active | activation, % at 6.8 µM | shares compounds with hcDAF12 agonist;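 active = mean percent activation of the reporter above a cutoff set as the average over tested compounds plus their standard deviation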
Target sequence (P55055 whole entry, looked up, the tested form may be a part): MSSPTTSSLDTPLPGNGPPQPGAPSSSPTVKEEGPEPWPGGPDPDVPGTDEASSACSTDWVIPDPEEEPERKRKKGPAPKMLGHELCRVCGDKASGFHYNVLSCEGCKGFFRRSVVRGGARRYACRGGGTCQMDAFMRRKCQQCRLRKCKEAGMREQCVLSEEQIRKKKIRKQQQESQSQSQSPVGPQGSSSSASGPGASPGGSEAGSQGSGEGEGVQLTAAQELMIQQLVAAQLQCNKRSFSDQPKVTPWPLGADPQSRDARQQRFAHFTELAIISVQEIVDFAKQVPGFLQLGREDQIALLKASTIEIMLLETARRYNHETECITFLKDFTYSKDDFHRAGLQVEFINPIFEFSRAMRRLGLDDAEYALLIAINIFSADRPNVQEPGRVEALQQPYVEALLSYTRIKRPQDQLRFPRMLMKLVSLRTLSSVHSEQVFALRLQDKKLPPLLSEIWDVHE
hcDAF12 conf – confirmation of H. contortus DAF-12 agonists; shares compounds with hcDAF12 agonist; HEK293 hcDAF-12 lit1-tk-luc reporter, luminescence; % of Δ7-dafachronic acid response; activation, % at 6.8 µM; hit rate 61% among 3,400; AID 743032;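 active = mean activation across triplicate tests above the threshold derived from the earlier primary screen, cut at about 5.5% in these data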;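 also: 0% = DMSO only wells and 100% = 3 µM Δ7-dafachronic acid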
* marks the source's active call; other numbers are inactive results; nt = no result given.

SMILES	hgDAF12 agonist	DAX1 inh-1	ssDAF12 agonist	hcDAF12 agonist	DAX1 inh-2	LXRb hcDAF ctr	hcDAF12 conf
COc1cc(C=C2C(=O)OC(C)(C)OC2=O)ccc1OCC(=O)Nc1ccccc1	7.7	2.0	-0.3	7.1*	1.0	0.1	2.6
Oc1cccc2ccc(/C=C/c3c(F)cccc3Cl)nc12	17.6*	3.8	2.0*	9.5*	3.7*	1.5	9.6*
Cc1ccc(F)cc1C(=O)N1CCCC(c2cc(C(=O)NCc3ccc(F)cc3)no2)C1 (stereo not given)	-1.1	nt	-1.6	-0.9	-1.5	nt	nt
C[C@@H]1CN([C@@H](C)CO)C(=O)CCCn2cc(nn2)CO[C@H]1CN(C)C(=O)Nc1ccc(F)cc1	3.5	nt	-1.0	0.8	0.2	nt	nt
COc1ccc(Nc2nnc(SCC(=O)c3cc4ccccc4o3)s2)cc1	5.6	4.1	2.0*	10.0*	2.2	0.0	5.2
Cc1ccc(N(CC(=O)Nc2ccccc2-c2ccccc2)S(=O)(=O)c2ccccc2)c(C)c1	2.1	0.1	-1.8	6.6*	0.1	-0.1	2.0
COc1cccc(C(=O)NC(=S)Nc2ccc(N3CCCC3)cc2)c1	3.0	1.2	-1.4	0.9	-1.3	nt	nt
CCOC(=O)Cc1nc(N2CCCN(C(C)=O)CC2)c2c(C)c(C(=O)OCC)sc2n1	0.2	nt	-1.6	6.9*	-1.3	-0.4	-1.9
COc1ccc(NC(=O)[C@@]2(CC(=O)O)CC(/C=C/c3ccccc3)=NO2)cc1	0.7	0.9	-0.5	7.9*	0.2	-0.1	1.3
CCOC(=O)Cc1csc(NC(=O)c2ccc(C)o2)n1	2.1	1.1	-1.6	-0.7	-0.3	nt	nt
O=C(CNc1ccc2ccccc2c1)N/N=C/c1cc2ccccc2nc1Cl	4.3	-1.0	0.1	13.0*	0.5	0.0	3.6
CCCCCNC(=O)C(=O)C1C(=O)Nc2ccccc21 (stereo not given)	-0.4	2.6	0.6	4.2	-0.2	nt	nt
Cc1ccc(S(=O)(=O)NC(=O)NCCCN2CCOCC2)cc1	-0.2	3.4	-0.4	7.6*	-0.4	-0.4	0.6
C=CCNc1nnc(Cl)c2ccccc12	nt	-1.6	nt	nt	nt	nt	nt
C/C(=N\NC(=O)c1ccccc1O)c1cccc(NC(=O)c2ccccc2)c1	9.1	2.7	1.3*	7.0*	-0.1	-0.1	5.5
NS(=O)(=O)c1ccc(NC(=O)CSc2nc3ccccc3c(=O)n2-c2ccc(Br)cc2)cc1	-3.0	nt	-2.2	-2.3	-1.1	nt	nt
Oc1ccccc1C1NN=C(c2ccccc2)S1 (stereo not given)	16.0*	3.1	4.2*	20.2*	4.1*	2.2	16.1*
Clc1ccc(CNCC2CCCO2)cc1 (stereo not given)	-3.4	0.5	-0.3	-0.9	0.6	nt	nt
O=C(/C=C/c1ccccc1Cl)Nc1ccc2c(c1)C(=O)NC2=O	2.4	-0.3	-1.7	-1.7	0.0	nt	nt
COc1ccc(O)c(/C=C(\C#N)C(=O)Nc2ccccn2)c1	4.5	3.6	0.8	7.9*	0.9	0.4	5.7*
CC(=O)Nc1c2c(nn1-c1ccccc1C)CSC2	-0.6	-0.5	-1.0	-1.2	2.2	nt	nt
Oc1ccccc1OCc1nc2ccccc2s1	11.3*	2.4	1.4*	7.1*	2.9	1.3	6.2*
Cc1ccc(NC(=O)Nc2cccc(C)n2)cc1	9.1	2.5	1.4*	14.0*	1.1	1.0	11.6*
COc1ccc(OC)c2nc3c(C(=O)NCCN(C)C)cccc3nc12	2.1	0.8	0.1	11.5*	0.8	0.3	9.2*
O=C(NCc1ccccc1Cl)C1CCCN(c2ncccn2)C1 (stereo not given)	2.2	nt	-1.5	-2.5	-1.0	nt	nt
SMILES	hgDAF12 agonist	DAX1 inh-1	ssDAF12 agonist	hcDAF12 agonist	DAX1 inh-2	LXRb hcDAF ctr	hcDAF12 conf
COC(=O)c1cnc(SCc2ccc(Cl)cc2)n1C	6.1	-0.3	-1.0	-0.2	0.4	nt	nt
CCOC(=O)CC(=O)Nc1nc2ccccc2s1	1.9	-0.3	-0.8	0.0	0.0	nt	nt
CCCCN1C(=O)c2ccccc2C1C(=O)NC1CCCC1 (stereo not given)	0.1	-0.4	-1.6	-2.2	0.8	nt	nt
COc1cc(C(=O)Nc2ccc3c(c2)nc(C)n3C)cc(OC)c1OC	2.5	-1.7	-0.1	0.8	-0.9	nt	nt
COc1ccc(/C(C)=N/NC(=O)Cc2cc(=O)[nH][nH]2)cc1OC	-0.9	nt	-1.2	-0.5	-0.2	nt	nt
Cn1c(=O)cc(OCC(=O)N2CCN(c3ccccc3Cl)CC2)c2ccccc21	1.9	nt	-1.5	-0.8	-1.4	nt	nt
O=S(=O)(Nc1ccn(-c2ccccc2)n1)c1ccc(Br)cc1	5.2	-0.1	-1.1	7.3*	1.6	0.0	4.2
O=C(NCCc1ccccc1)OCc1cn(Cc2cccc(C(F)(F)F)c2)nn1	-5.0	nt	-1.4	-2.1	0.7	nt	nt
O=C(Nc1cccc(-c2nc3ccccc3s2)c1)c1cc(-n2cnnc2)ccc1Cl	nt	-1.2	nt	nt	nt	nt	nt
O=C(c1ccc2c(c1)OCO2)N1CCc2ccccc21	3.3	-1.7	1.1*	7.1*	0.6	0.1	3.6
CCN(CC)C(=O)CC[C@H]1CC[C@]2(CCCN(S(=O)(=O)c3ccccc3)C2)O1	0.0	nt	-2.0	-3.0	-1.4	nt	nt
O=C(NCc1c(F)cccc1F)C1CCCN(c2ncccn2)C1 (stereo not given)	4.1	nt	-1.1	0.0	-1.2	nt	nt
CCOC(=O)c1ccc(/C=C2/C=C(c3ccccc3)N(c3ccc(Cl)c(C(=O)O)c3)C2=O)cc1	-0.5	0.1	-0.7	8.4*	0.4	-0.4	-3.4
O=C(CSc1nnc(-c2ccc(Cl)cc2)n1-c1ccccc1)NN=Cc1c[nH]c2ccccc12	-0.8	nt	-1.5	0.5	-0.5	nt	nt
C/C(=N/N=C(/C)c1cccs1)c1cccs1	15.7*	6.1*	1.1*	8.3*	1.1	1.0	11.0*
Cc1cccc(NC(=O)[C@@H]2CC(=O)O[C@@H]2c2ccccc2)c1C	0.1	nt	-1.0	-1.0	-0.8	nt	nt
CC(=O)C1=C(O)C(=O)N(CCc2ccccc2)C1c1ccccc1[N+](=O)[O-] (stereo not given)	3.2	3.3	0.3	7.3*	0.1	-0.2	1.5
CCc1ccc(/C=C/C(=O)C2C(=O)c3ccccc3C2=O)cc1	7.2	0.0	1.0*	8.8*	3.0	0.3	5.9*
COc1cccc(CNC(=O)[C@H]2CCCN2C(=O)[C@H]2CCCN2C(=O)OC(C)(C)C)c1	0.1	nt	-0.9	0.1	-0.9	nt	nt

Source: PubChem BioAssay
